# TROY signal inh: blocks TROY-dependent signaling in reporter cells. Q293 LMP1-TROYcd NF-kB luciferase reporter, 4 h. 360,000 compounds, 0.98% hits. inhibition, % at 10 µM;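 active = compounds whose plate-normalised and pattern-corrected inhibition of the luciferase reporter signal at the single screening dose is 50% or more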
# PAX8 inh HTS: lowers PAX8-driven luciferase in RMG-I cells; 360,000 compounds, 1.2% hits; inhibition, % at 12.6 µM; RMG-I TPO-luciferase reporter, SteadyGlo, 24 h;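 active = mean replicate inhibition at least 60% with every replicate also reaching 60%; inconclusive = only one of the two criteria is met; inactive = mean below 60% and not all replicates reaching 60%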;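 note: luciferase light reporting Pax8 driven TPO promoter activity; plate controls were median of neutral control wells for no effect and mitoxantrone controls for full effect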
# TWEAK-Fn14 inh: TWEAK-Fn14 signaling inhibition. TWEAK-stimulated Fn14 reporter cells, luciferase luminescence, 8 h. inhibition, % at 10 µM. 360,000 compounds, 2% hits. AID 1159606; in the data active = inhibition above about 50%
# LGR2 antag: blocks bursicon-induced cAMP signaling via Drosophila LGR2. AID 720647. inhibition, % at 9.99 µM. 380,000 compounds, 0.35% hits. HEK293 LGR2, CRE-luciferase, bursicon-stimulated, 4 h;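 active = drop in luminescence signal, shown as inhibition above about 50% in the replicate tests, limit read from the data, passing the limit was not always enough; inconclusive = probably only some replicates passing the limit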;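 note: agonist challenge used bursicon conditioned medium at about half maximal strength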
# EBV LMP1 NFkB: reduces LMP1-driven NF-kappaB luciferase signal; LMP1-induced NF-kappaB luciferase reporter cells, luminescence; inhibition, % at 12.5 µM; 350,000 compounds, 0.69% hits; AID 504558; in the data active = inhibition above about 41%; inconclusive = no clear call, values can overlap the other calls;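 note: 0% = neutral control wells and 100% = reference inhibitor control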
# EWS-Fli inh: EWS/Fli transcriptional activity inhibition; 350,000 compounds, 0.67% hits; A673 NR0B1-luciferase reporter, viability-normalised; inhibition, % at 12.6 µM; AID 651661;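 active = mean inhibition of at least 50% after viability correction, with every replicate also passing that limit; inconclusive = mean reaches 50% but only one of two replicates passes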;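 note: firefly luciferase signal divided by Alamar Blue viability fluorescence both relative to DMSO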
# * = called active by the depositor; ? = inconclusive; . = no result shown. An excerpt weighted towards active compounds, which were near 3.2% of everything screened.
SMILES,TROY signal inh,PAX8 inh HTS,TWEAK-Fn14 inh,LGR2 antag,EBV LMP1 NFkB,EWS-Fli inh
O=C(CCN1CCOCC1)c1ccc(N2CCCCC2)cc1,7.2,-6.4,54.8*,-38.0,2.0,30.4
O=C(Nc1nc2ccccc2[nH]1)c1ccc(Cl)cc1,27.8,-25.1,69.5*,57.4*,-2.7,53.4*
Cc1ccc(Cl)cc1N1CCN(C(=O)c2cn(C)c(=O)c3c2c2ccccc2n3C)CC1,11.3,.,15.6,7.5,21.2,54.3*
COc1ccc(N=C(C)C2=C(O)c3ccccc3C2=O)cc1,-11.9,-75.0,63.0*,25.8,-13.7,.
COc1cc(C(=O)NCC(c2cccs2)N2CCOCC2)ccc1OCc1ccc(Cl)cc1 (stereo not given),-2.4,98.9*,21.4,1.6,-2.0,12.5
COc1cccc2sc(Nc3nc4ccc(NC(C)=O)cc4s3)nc12,-39.6,0.3,50.6*,.,-0.8,-3.0
COCCNc1nc(NCc2ccc(NC(C)=O)cc2)c2sc(-c3ccccc3)cc2n1,-68.8,86.4*,-52.1,34.5,.,43.3
COc1cc(NC(C)CCCN)c2ncccc2c1 (stereo not given),-4.5,65.9*,85.7*,.,-12.8,8.0
COc1cc(/C=C2\SC(=O)N(c3cccc(Cl)c3)C2=O)cc([N+](=O)[O-])c1O,16.6,1.3,32.8,4.1,-0.9,9.0
O=C(Nc1ccccc1)C1=C[C@H](C2CCCCC2)C[C@H](OCCCCO)O1,66.7*,-147.8,57.5*,-42.3,4.8,-110.9
COCCn1c(C)cc(C(=O)Cn2nc(C(=O)O)c3ccccc3c2=O)c1C,41.5,-69.6,69.2*,-83.5,-23.7,-57.8
CNc1ncnc(Sc2ccc(Cl)cc2)c1[N+](=O)[O-],-4.2,-9.8,85.7*,16.0,.,26.8
COc1ccc(N(C)S(=O)(=O)c2cccc(C(=O)Nc3nc4ccccc4[nH]3)c2)cc1,29.5,1.5,27.0,10.1,8.8,1.4
Cc1ccccc1N=Cc1ccc[nH]1,2.1,4.0,12.9,5.7,6.3,-0.7
O=C(Nc1cccc(Cl)c1)N1C[C@H]2[C@@H](c3ccccc31)[C@H](CO)N2Cc1cccnc1,.,6.0,.,-38.6,.,-0.7
COc1cc([N+](=O)[O-])ccc1-c1ccc(/C=C2\C(=O)ON=C2c2ccccc2)o1,-1.6,-27.7,67.9*,-2.6,17.1,37.9
CC(C)NC(=O)N1CC2(C1)[C@@H](c1ccccc1)[C@@H](CO)N2C(=O)C1CCOCC1,.,.,.,-6.4,.,0.5
COc1ccccc1C(=O)Nc1ccc2c(c1)OC[C@H](C)NC[C@H](C)[C@@H](OC)CN(C)C2=O,.,.,.,-7.4,.,.
CN1CCS/C1=C\C=C1/SC(=S)N(CC(=O)O)C1=O,-8.5,13.0,13.8,1.3,5.3,-10.1
Cc1cccc2cc(-c3nc4ccc(C(=O)O)cc4[nH]3)c(=O)oc12,0.9,.,85.2*,.,9.1,.
CCN1CCN(c2cc3c(cc2F)c(=O)c(C(=O)O)cn3C2CC2)CC1,-8.8,5.8,60.1*,-14.6,-7.7,-4.2
CCN1C[C@@H](C)[C@H](OC)CN(C)C(=O)c2cc(NC(=O)NC(C)C)ccc2OC[C@H]1C,.,.,.,8.4,.,9.7
CO[C@H]1CN(C)C(=O)c2cc(NC(=O)C3CCCCC3)ccc2OC[C@@H](C)N(C(=O)c2ccccc2)C[C@@H]1C,.,-18.5,.,5.5,.,8.5
COc1ccc(C(=O)Nc2ccc3c(c2)OC[C@@H](C)N(Cc2cocn2)C[C@@H](C)[C@@H](OC)CN(C)C3=O)cc1,.,-1.3,.,-11.0,.,-5.7
O=C(c1cc([N+](=O)[O-])ccc1Cl)N1CCN(c2ccc([N+](=O)[O-])cc2)CC1,1.4,69.7*,-20.7,-14.3,6.4,12.3
SMILES,TROY signal inh,PAX8 inh HTS,TWEAK-Fn14 inh,LGR2 antag,EBV LMP1 NFkB,EWS-Fli inh
C[C@@H]1CCCCO[C@H](CN(C)S(=O)(=O)c2ccc(F)cc2)[C@H](C)CN([C@@H](C)CO)C(=O)c2cc(NS(=O)(=O)c3ccc(Cl)cc3)ccc2O1,.,81.0*,.,10.1,.,8.1
COc1ccc(NC(=O)N(C)C[C@@H]2Oc3ccc(NC(=O)Nc4ccc(F)cc4)cc3C(=O)N([C@H](C)CO)C[C@H]2C)cc1,.,.,.,-3.2,.,-0.4
COC(=O)c1ccccc1S(=O)(=O)C(C)(C)C,24.9,19.3,-24.7,.,8.5,.
Cc1csc(NC(=O)/C=C/c2ccco2)n1,-39.1,.,13.0,-68.0,-14.4,.
COC(=O)C1=C(C)N(Cc2ccc(C(F)(F)F)cc2)C(=NCc2ccccc2)NC1c1ccc(C(F)(F)F)cc1 (stereo not given),.,84.4*,.,?,.,43.3
N=c1oc2cc(O)ccc2cc1C(=O)Nc1nc2ccccc2s1,50.2*,-40.4,53.2*,-14.7,-35.5,-43.7
O=C(CN1C(=O)c2ccccc2S1(=O)=O)c1ccc(F)c(F)c1,72.3*,63.6*,90.9*,64.6*,46.3*,35.1
Oc1c(N=NC(=S)Nc2ccccc2F)c2ccccc2n1Cc1ccc(F)cc1,-4.6,19.8,-11.4,18.1,51.0*,3.9
CCC(CC)c1nnc(NC(=O)c2cccc(S(=O)(=O)N3CCc4ccccc43)c2)s1,39.0,.,40.8,3.3,-7.1,3.0
COc1cc(Nc2nc(-c3ccccc3)c3cc(C)ccc3n2)cc(OC)c1OC,-12.7,.,69.1*,.,-20.9,.
COc1cccc(C(=O)n2c(SC)nc3cc4c(cc32)OCCO4)c1,-28.3,.,1.8,-18.5,4.4,-37.5
Cn1c2ccc(F)cc2c2ncn(Cc3ccccn3)c(=O)c21,-0.4,1.6,-17.0,.,-2.0,0.3
O=C(Nc1ccc([N+](=O)[O-])cc1)Nc1nc(-c2ccc(Cl)s2)cs1,54.2*,105.8*,67.1*,49.4,54.7*,40.6
CC[n+]1ccccc1/C=C1\Sc2ccc(C)cc2N1C,9.2,42.4,13.2,12.8,19.5,55.0*
CCC[C@H](CN[C@@H](CNC)[C@H](C)O)NCCc1ccc(OC)cc1,-1.2,-10.5,-12.6,-1.3,-3.5,-6.6
CCOC(=O)N1CCN(Cc2nc(N)nc(Nc3ccc(OC)cc3)n2)CC1,-6.6,.,-2.7,-7.0,-6.1,-2.1
CC(OC(=O)c1ccc(S(C)(=O)=O)c([N+](=O)[O-])c1)C(=O)NC1C2CC3CC(C2)CC1C3 (stereo not given),48.6,105.7*,101.6*,8.2,.,49.6
CC(C)NC(=O)N(C)C[C@@H]1Oc2ccc(NC(=O)C3CCCCC3)cc2C(=O)N([C@@H](C)CO)C[C@H]1C,.,-6.6,.,14.6,.,-5.6
COc1cccc(S(=O)(=O)N(C)C[C@H]2OCc3ccccc3-c3c(n(C)c4ccccc34)C(=O)N([C@@H](C)CO)C[C@H]2C)c1,.,85.6*,.,26.7,.,24.8
CC(=O)OC[C@]1(OC(C)=O)C[C@@]23CC[C@H]4[C@@](C)(CCC[C@@]4(C)C(=O)O)[C@@H]2CC[C@@H]1C3,8.3,-12.6,-1.7,.,-0.3,5.9
O=C(Nc1ccccc1)C1=C[C@@H](C2CCCCC2)C[C@@H](OCc2ccc(CO)cc2)O1,73.0*,-62.9,57.3*,-17.4,24.6,-111.7
COc1ccc(NC(=O)C2Cc3c(-c4cccc(NC(C)=O)c4)ccnc3O2)cn1 (stereo not given),17.8,51.1,-0.6,-7.6,.,63.4*
COc1cccc(NC(=O)N2C[C@H](O)COC[C@H]3O[C@@H](CC(=O)N(C)C)CC[C@@H]32)c1,.,-3.5,.,-2.9,.,-0.7
